For 20 sequences, sensor-assay potency score (higher = more potent) results are on record in the OligoGym collection.
Note: reference of the scale not given here.

The target of the first assay is CDCA8. Kind of assay: pooled miR-30 sensor sort-seq; sequence = guide strand. The conditions noted are these: shRNA.
Regarding TTACCTTTCGTGTTTTGGCAGA, the sensor-assay potency score (higher = more potent) is -0.552.

Turning to TATCATTTCATCTACCTGTATT, the sensor-assay potency score (higher = more potent) is -1.16.

Take TAAACATAAAACACTGCTCCAC: the sensor-assay potency score (higher = more potent) was -0.305.

For TTCATCTACCTGTATTACCTTT, the sensor-assay potency score (higher = more potent) was -0.507.

Sequence TATCTGAGCCTAAACCTCCCGG came in with a sensor-assay potency score (higher = more potent) of -0.819.

TTCACGGTCGAAGTCTTTCAGA came in with a sensor-assay potency score (higher = more potent) of -1.11.

Take TTCGTATTTCCACTTCACGGTC: the sensor-assay potency score (higher = more potent) was -0.813.

Sequence TTGGTCTTCAGTAAACAGGGAT showed a sensor-assay potency score (higher = more potent) of -0.3.

As for TCTACCTGTATTACCTTTCGTG, the sensor-assay potency score (higher = more potent) is -0.22.

With TTGCTTGATTCGTATTTCCACT, the sensor-assay potency score (higher = more potent) is -0.831.

The sequence TTTGCTGTCAGCAAGAGGGCTG showed a sensor-assay potency score (higher = more potent) of -0.00778.

In the next assay the target is CDH19. Described as above. Particulars: shRNA.
For the sequence TAGTCTGAATTACCTGACCAGA, the sensor-assay potency score (higher = more potent) was -1.28.

TTATCTATGATTGTAAAACTTG returned a sensor-assay potency score (higher = more potent) of -0.902.

TACTTGTAGTGATTGTACCATT showed a sensor-assay potency score (higher = more potent) of -0.931.

With TTGTTCCAGACAACGCTCCTGG, the sensor-assay potency score (higher = more potent) was -0.175.

Regarding TTCATTGTCATTGATATCCGAA, the sensor-assay potency score (higher = more potent) stood at 0.271.

As for TAACTTTTGCTCTAATACCGTA, the sensor-assay potency score (higher = more potent) was -0.771.

In turn, TTTTCCAGAATGAATTTCCTGA gave a sensor-assay potency score (higher = more potent) of -0.246.

TTTCTCAGGAAATAGAATCTGT gave a sensor-assay potency score (higher = more potent) of 0.0652.

Turning to TATTGGAATATATTCTCTCTGA, the sensor-assay potency score (higher = more potent) was -0.596.
